Results reported in PubChem BioAssay AID2599 (Sanford-Burnham Center for Chemical Genomics, 2010).
Among all 330,000 compounds or so, about 5,800 (1.8%) were called active.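 How the source made its calls: active means inhibition above about 50% at the single tested dose (limit read from the data); inactive means the rest.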 This excerpt belongs to a sample that is enriched for actives.

What follows are compounds tested against Sentrin-specific protease 6 (Homo sapiens) (UniProt Q9GZR1) (assay: inhibition of human SENP6 catalytic domain – biochemical, luminescence, uHTS, primary screen (AID 2599;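 further: plate controls were DMSO wells with enzyme for no effect and DMSO wells lacking enzyme for full effect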)). Details: Recombinant SENP6 catalytic domain, aminoluciferin luminescence; at 10 µM; active compounds read high.
Sequence of Sentrin-specific protease 6 (Homo sapiens) (Q9GZR1 628-1112 limits assumed): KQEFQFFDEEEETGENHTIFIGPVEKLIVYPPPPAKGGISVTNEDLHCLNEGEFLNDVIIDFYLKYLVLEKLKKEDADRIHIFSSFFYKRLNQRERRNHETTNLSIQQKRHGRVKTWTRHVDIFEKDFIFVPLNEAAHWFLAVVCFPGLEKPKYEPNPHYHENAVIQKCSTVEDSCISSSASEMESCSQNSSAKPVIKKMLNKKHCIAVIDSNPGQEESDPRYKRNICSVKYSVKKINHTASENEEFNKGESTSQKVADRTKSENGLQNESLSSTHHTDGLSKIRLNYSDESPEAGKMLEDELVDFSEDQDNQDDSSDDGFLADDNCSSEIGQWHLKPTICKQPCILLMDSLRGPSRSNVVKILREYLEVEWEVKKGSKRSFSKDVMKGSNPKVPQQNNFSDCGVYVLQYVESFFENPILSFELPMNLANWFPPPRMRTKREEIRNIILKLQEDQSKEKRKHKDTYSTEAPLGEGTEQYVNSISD

inhibition, inactive:
CCOc1cc(CNCc2ccccn2)ccc1OCC(=O)NC(C)(C)C 4.74%, Cc1cccc(NC(=O)Cc2ccc(Br)cc2)n1 16%, CCOC(=O)c1cnc2sccn2c1=O -5.45%, COc1ccccc1N1CC(O)=C(c2nc3ccccc3s2)C1=N -18.4%, Brc1ccccc1C1N=C(c2ccccc2)NO1 (centres undefined) 38.9%, COC(=O)c1ccc(S(=O)(=O)N2CCc3ccccc3C2)cc1 -14.9%, NS(=O)(=O)c1ccc(-c2ccc(/C=C3\SC(=O)NC3=O)o2)cc1 -21.1%, CCC(=O)Nc1nnc(S(=O)(=O)N2CCCc3ccccc32)s1 -3.06%, CC(NC(=O)C1CCC(CNc2c(N3CCOCC3)c(=O)c2=O)CC1)c1ccccc1 (centres undefined) -0.949%, CCCN(CC(=O)Nc1ccccc1OC)C(=O)CCC(=O)c1ccc(F)cc1 -2.28%, Cc1nc2ccccc2c(-c2ccccc2)c1C(=O)c1ccccc1 -18.6%, CC1(C)CC(=O)C=C(NCc2ccncc2)C1 11.9%, Cc1cccc(NC(=O)CSc2nnc(CCCCCNC(=O)OC(C)(C)C)o2)c1C 12.1%, COc1ccc(CN(Cc2ccco2)S(=O)(=O)c2ccc(S(=O)(=O)N3CCCC3)cc2)cc1 3.07%, COc1ccc(C(=O)NCC2CCCCC2)cc1S(=O)(=O)N1CCCC1 -0.795%, CN(C)C(=O)CSc1n[nH]c(-c2ccco2)n1 0.308%, C[C@@H]1CN([C@@H](C)CO)C(=O)c2cccc(NS(=O)(=O)c3ccc(F)cc3)c2O[C@H]1CN(C)C(=O)NC1CCCCC1 -9.28%, CC1(C)OC(=O)C(=CNC(CO)C(=O)O)C(=O)O1 (centres undefined) -15.5%, Cc1ccc(C(=O)CNc2ccc(F)cc2)cc1 6.04%, COC(=O)C1=C(C(=O)OC)[C@@H]2N(C)c3ccccc3[C@@]23C[C@@H](C(=O)OC)N(C(C)=O)C3=N1 3.79%, CCOC(=O)[C@H]1CCC[C@@H](NS(=O)(=O)c2ccc(NC(C)=O)cc2)C1 4.75%, COc1ccccc1NC(=O)c1cc(Cl)nc2ccccc12 -4.88%, C/C=C/c1ccc(OCC(O)CN2CCCCCCC2)c(OC)c1 (centres undefined) 1.7%, Cc1ccccc1NC(=O)C1CCN(C(=O)NC2CCCCC2)CC1 -18.9%, Cc1ccc(S(=O)(=O)N2CCN(c3ncnc4ccccc34)CC2)cc1 -8.22%, Cc1ccc(C(=O)Nc2ccc3c(c2)OCCO3)cc1S(=O)(=O)N1CCOCC1 7.66%, O=C(O)CC(c1ccccc1F)N1Cc2ccccc2C1=O (centres undefined) -11.5%, COc1ccc(NC(=O)C2CCC(CNC(=O)[C@@H]3Cc4ccccc4CN3)CC2)cc1 (some centres undefined) -1.01%, Cc1ccc2sc(NNC(=O)c3ccc4c(c3)OCCO4)nc2c1C 12.7%, CN(CC1CCCN(CCc2cccc(C(F)(F)F)c2)C1)C(=O)c1ccc2nc[nH]c2c1 (centres undefined) -6.57%, Cc1cc(O)c(NC(=O)c2ccc(C)c([N+](=O)[O-])c2)cc1C -1.6%, CC(C)N1C(=O)N(c2ccccc2)C(C)(O)CC1(C)C (centres undefined) -17.1%, CC[C@]1(c2ccccc2OC)C(=O)N(C(=O)OC)N1C(=O)OC 0.734%, N#Cc1cc([N+](=O)[O-])ccc1NCC1CCCO1 (centres undefined) -15.1%, CCCc1ccc(OCc2ccc(C(=O)N/N=C/c3cccc([N+](=O)[O-])c3)o2)c(OC)c1 -3.27%, N=c1oc2ccccc2cc1C(=O)NCc1ccccc1 -3.97%, c1ccc(C2CCC(N3CCC(N4CCCCC4)CC3)CC2)cc1 (centres undefined) -12.6%, Cc1ccc(/C=N/NC(=S)Nc2cccc(S(=O)(=O)N(C)C)c2)o1 -0.431%, O=C(O)CC(Cn1cnnn1)c1ccccc1 (centres undefined) -0.459%, Cc1ccc(S(=O)(=O)/N=C(\CN2CCOCC2)N2CCOCC2)cc1 12.4%, O=C(Nc1nnc(S(=O)(=O)N2CCOCC2)s1)c1cccc(Br)c1 21.8%, COc1ccc(OC)c(S(=O)(=O)Nc2c(C)nn(C)c2C)c1 -2.99%, O=C(C(=O)N1CCc2ccccc2C1)c1c[nH]c2ccccc12 -7.83%, O=C(NCCS(=O)(=O)N1CCN(c2ccccc2)CC1)c1ccco1 6.25%, CCN1CCN(C(=O)/C=C\C(=O)O)CC1 -13.9%, O=C(O)CS/C(=C\c1ccc(F)cc1)c1nc2ccccc2s1 -11.1%, COc1ccc(CCc2nc(-c3cccs3)no2)cc1 19.7%, O=S(=O)(NC1CCCCC1)c1ccc(F)c2ccccc12 -13.8%, CCCn1c(SCC(=O)Nc2c(C)cccc2C)nnc1C(C)C -9.77%, Cn1nc(-c2ccccc2)c(-c2nc(-c3ccc(Cl)cc3)no2)c1Cl 3.33%, O=C(CN(c1ccc2c(c1)OCCO2)S(=O)(=O)c1ccccc1)Nc1ccc2c(c1)OCO2 12.2%, Cc1c(C(=O)NC(C)C2CC3CCC2C3)cccc1[N+](=O)[O-] (centres undefined) -22.4%, COCCNC(=O)CCCN1C(=O)c2ccccc2Sc2ncccc21 -28.9%, O=C(CN1C(=O)CC(c2ccccc2)=Nc2ccccc21)NC1CCCCC1 -12%, O=C(O)/C=C/c1ccc(S(=O)(=O)N2CCCCCC2)cc1 16.2%, O=C(Nc1ccc2c(c1)CCC2)c1cccc(S(=O)(=O)N2CCN(c3ccc(F)cc3)CC2)c1 -2.68%, CCCCCCC12CCC(C(=O)O)(CC1)CC2 -27.4%, CC(OC(=O)c1ccc(S(=O)(=O)N2CCOCC2)cc1)c1ccccc1 (centres undefined) -4.11%, CCOC(=O)C1CCN(C(=O)CN2C(=O)c3cccnc3Oc3ccc(C)cc32)CC1 -14.4%, O=c1/c(=C/c2ccc(CNS(=O)(=O)c3ccccc3)o2)sc2n1CCN=2 3.24%, Cc1nn2c(NCCN(C)C)c3c(nc2c1-c1ccccc1)CCC3 -33.9%, Cc1nc(NC(=O)c2cccc(Cl)c2)sc1-c1csc(Nc2cccc(Cl)c2)n1 20%, O=C(CC(O)(C(F)(F)F)C(F)(F)F)Nc1ccc(Cl)c(Cl)c1 1.52%, CCN(C(=O)CSc1cccc[n+]1[O-])c1ccccc1 -15.1%, COc1ccc(OC)c2sc(NC(=O)C3COc4ccccc4O3)nc12 (centres undefined) -3.77%, COc1ccc(C(=O)NCC(=O)N/N=C/c2ccc([N+](=O)[O-])s2)cc1OC 48.9%, CCOC(=O)C(C)n1cnc2sc(C)c(C)c2c1=O (centres undefined) -17.3%, CN(C)S(=O)(=O)c1ccc(N2CCCC2)c(C(=O)Nc2cccc(F)c2)c1 -13.9%, CNC(=S)N/N=C/c1ccc(OCc2ccccc2)c(Br)c1 -0.485%, CC(NC(=S)Nc1ccc(S(N)(=O)=O)cc1)c1ccc2c(c1)OCO2 (centres undefined) 7%, O=C(C1=C[C@H](c2coc3ccccc3c2=O)C[C@H](OCc2ccc(CO)cc2)O1)N1CCN(Cc2ccccc2)CC1 -13.7%, CNCC(O)c1ccc(O)c(O)c1 (centres undefined) -10.1%, Cc1ccc(CNC(=O)CC2Sc3ccccc3NC2=O)cc1 (centres undefined) -4.12%, CCc1cc(C(=O)Nc2nnc(C3CC3)s2)sc1C -7.34%, C=CCn1c(-c2ccc(Cl)cc2)ccc(C#N)c1=O 4.58%, CCn1c(=O)n(CC)c2cc(N3CCCC3)c(NC(=O)c3ccccc3Br)cc21 7.04%, O=C(CSC(=S)N1CCOCC1)c1cc(Br)cc(Br)c1O -12.1%, O=C(COC(=O)c1ccccn1)NNC(=O)c1ccc([N+](=O)[O-])cc1 -1.82%, CC(C)C(=O)NCC(c1cccs1)S(=O)(=O)c1ccc(F)cc1 (centres undefined) -1.5%

inhibition, active:
O=C(Nc1nc2ccccc2s1)c1ccc2c(c1)OCO2 94.8%, O=C(O)c1ccc2c3c(cccc13)C(=O)N(OS(=O)(=O)c1ccccc1)C2=O 60.3%, Oc1ccc(Br)cc1C=Nc1ccc2[nH]ncc2c1 55.4%, C/C(=N\NC(=O)CNc1cccc2ccccc12)c1ccc(Br)s1 77.3%, Cc1cccc(NC(=O)/C=C/c2ccc3c(c2)OCO3)n1 82.7%, Cn1cccc1C(=O)OCC(=O)c1ccc(Br)s1 80.6%, O=C(Nc1ccccc1)Nc1ccccc1C(=O)NCc1ccco1 75.2%, O=C(Nc1sc2c(c1C(=O)O)CCC2)c1ccccc1F 94%, COc1ccc(C(CC(=O)c2ccccc2)S(=O)(=O)c2ccccc2)cc1 (centres undefined) 59.1%, COC(=O)c1ccc(NCC(=O)c2ccccc2)cc1 95.5%, O=C(Nc1ccccc1)c1ccc2c(c1)OCO2 85.1%, O=c1oc2cc(O)ccc2cc1-c1ccc(F)cc1 98%, Cc1cccc(Nc2nc(-c3ccccc3)cs2)n1 93.1%, COc1ccc(/C=C/c2noc(-c3ccccc3OC(C)=O)n2)cc1 89.4%, CCOC(=O)c1sc(NC(=O)c2ccncc2)nc1C 97.5%, Cc1cccc(NS(=O)(=O)c2cccc(C(=O)NNC(=O)c3ccccc3O)c2)c1 64.3%, Oc1ccc(N=Nc2nccs2)c(O)c1 87.3%, Cc1ccnc(NC(=O)c2ccoc2C)c1 88.3%, O=c1c(-c2cccc(Cl)c2)c[nH]n1-c1ccccc1 50.4%, Cc1nonc1C(=O)N/N=C/c1ccc(O)cc1 98.9%
